Lassa entry inh: Lassa virus entry inhibition; Lassa virus pseudotype entry inhibition, cell reporter; Potency, µM (top dose mostly 37.9 µM), for inactives: at the highest dose activity change, negative = inhibition, actives largely listed as inhibitors; hit rate 1.2% among 300,000; AID 540256; calls by dose curve; tested in HEK293 cells; note: potency is the fitted concentration of half-maximal effect; % is set by controls: 0 for no effect and ±100 for the full control effect; nearly all actives have a fitted effect of over 50% in size
HCV inhibitor: inhibitors of hepatitis C virus infection; Huh7.5.1 HCVcc-Cre infection, luciferase reporter, 44 h; Potency, µM (series often up to 41.8 µM), without a hit: top-dose activity change, negative = inhibition, hits mostly inhibitors; hit rate 3.4% among 340,000; AID 651820; active = well fitted inhibition curve with a large enough effect; inconclusive = small, poorly fitted or top-dose-only effect, or another doubt; inactive = no such curve, though single readings can be large or run the other way; note: potency is the fitted concentration of half-maximal effect; % is set by controls: 0 for no effect and ±100 for the full control effect
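Cells (1,000/well) were plated 4 h before compound, then infected with HCVcc-Cre virus (~0.5 moi). After 44 h further culture, infection was read as luciferase luminescence following a 15 min substrate incubation at room temperature.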
HCMV inh: inhibitors of human cytomegalovirus; hit rate 4.5% among 410,000; activity change, negative = inhibition, % at 57.5 µM; HFF cells, HCMV-luciferase reporter, 72 h; stronger effect = lower value; in the data active = activity change below about -60%; inconclusive = no clear call, values can overlap the other calls; inactive = above about -39%; note: % is set by controls: 0 for no effect and ±100 for the full control effect
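HFF cells seeded 16 h at 37C, treated with compounds, infected with luciferase-reporter HCMV at MOI 1 PFU/cell; luciferase read at 72 h post infection, normalized to buffer-only and Salinomycin controls.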
FMDV inh: antivirals against foot and mouth disease virus | FMDV antiviral cell-based qHTS | Potency, µM (series often up to 57.9 µM), without a hit: at the top dose activity change, negative = inhibition, most hits filed as inhibitors | hit rate 1.2% among 410,000 | AID 1159524; calls by dose curve; tested in HEK293T cells; note: read-out not given here; potency is the fitted concentration of half-maximal effect; % is set by controls: 0 for no effect and ±100 for the full control effect; nearly all actives have a fitted effect of over 45% in size
SARS PLP yeast: inhibitors of SARS-CoV papain-like protease in yeast; S. cerevisiae expressing SARS-CoV PLpro, growth rescue; Potency, µM (highest dose often 32.9 µM), inactives show at the top dose activity, positive = growth rescue, usual class: activators; hit rate 0.19% among 330,000; calls by dose curve; note: potency is the fitted concentration of half-maximal effect; 0% is about no effect; nearly all actives have a fitted effect of over 55% in size
Marburg entry inh: Marburg virus entry inhibition; Marburg virus pseudotyped entry inhibition, cell reporter; Potency, µM (highest dose often 37.8 µM), inactives show at the top dose activity change, negative = inhibition, most hits filed as inhibitors; hit rate 1.8% among 300,000; calls by dose curve; tested in HEK293 cells; note: potency is the fitted concentration of half-maximal effect; % is set by controls: 0 for no effect and ±100 for the full control effect
* hit, by the source's call; u = inconclusive; x = no result given; [ ] = another dose, or the depositor's remark. Shown are actives, neighbours in structure and some others; about 8% of the full set was active somewhere.

SMILES	Lassa entry inh	HCV inhibitor	HCMV inh	FMDV inh	SARS PLP yeast	Marburg entry inh
COc1cccc(OCCCOc2ccc([N+](=O)[O-])cc2Cl)c1	14%	-2%	1	-4%	-21%	1%
CCC(=O)N1CCc2cc(Br)cc(S(=O)(=O)Nc3ccccc3C(=O)OC)c21	1%[46.1 µM]	x	6	32%	x	u
Cc1cc(C)cc(NC(=O)C2CC23CCN(Cc2ccc4ncccc4c2)CC3)c1 (centres undefined)	x	x	x	-10%	x	x
COc1cccc(C2(CC(=O)N3CCCOc4c(cccc4OC)C3)CC(=O)N(C)C2=O)c1 (centres undefined)	x	x	x	1%	x	x
O=C1[C@H]2[C@H]3[C@H](O)[C@H](O)C/C(=N\OCc4ccccc4)[C@H]3CC[C@H]2C(=O)N1C[C@@H]1CCCO1	x	x	x	x	x	-7%[14.2 µM]
Cn1c(-c2ccccc2)nc2cnc(Nc3cccc(OC(F)(F)F)c3)cc21	x	x	-79*	x	x	x
O=[N+]([O-])c1nn(-c2ccccc2)n(O)c1=NCCc1ccccc1	u	11µM*	-37	9%	-65%	u
C(=N\Nc1nc2ccccc2[nH]1)/c1cccc2nccnc12	u	u	-15	16%	1%	u
O=C(COc1ccc([N+](=O)[O-])cc1)NNC(=O)Nc1ccc([N+](=O)[O-])cc1	x	11%	15	-14%	u	x
COC(=O)C1=C(C)NC2=C(C(=O)CCC2)C1c1cn(Cc2ccc(Cl)cc2Cl)nc1-c1ccccc1 (centres undefined)	7%	u	-61*	-4%	5%	u
CCOc1ccccc1Nc1ncnc2ccc(Br)cc12	-4%[46.1 µM]	22µM*	-30	-26%	0%	u
CN1C(=O)COCc2cc(-c3ccc(F)c(Cl)c3)ccc21	x	x	52	x	x	x
CC(=O)Nc1ccc(Sc2ncnc3scc(-c4ccccc4)c23)cc1	-18%	4%	-26	0%	-91%	-28%
CCOC(=O)CN1C(=O)N[C@@H](c2ccccc2)[C@H](C(C)=O)[C@H]1C	x	17%	-103*	-1%	x	2%[14.2 µM]
COc1cccc(Nc2ccccc2C(=O)O)c1	u	20%	-5	59%	0%	0%[46.1 µM]
Cc1ccc(/C=C/C(=O)NCc2cccs2)cc1	2µM*	-14%	48	44%	-34%	-2%
CCc1cccc(C)c1NC(=O)CN1CCN(Cc2ccccc2Cl)S1(=O)=O	20%[46.1 µM]	x	0	-22%	x	x
O=C(c1ccco1)N1CCCC(N2CCN(c3cccc(C(F)(F)F)c3)CC2)C1 (centres undefined)	u	22µM*	24	-26%	-1%	-16%[46.1 µM]
O=C(O)c1cccc2c1Cc1cc([N+](=O)[O-])ccc1-2	23%[46.1 µM]	5%	-97*	14%	x	-3%[46.1 µM]
COc1ccc(C=C(C(C)=O)C(=O)c2ccccc2)cc1	x	x	-21	u	x	x
CCOC(=O)Nc1cccnc1Sc1ccc(Cl)cc1	20%[46.1 µM]	1%	-10	-3%	x	-12%[46.1 µM]
O=C(CSCc1nc2ccccc2[nH]1)N1CCN(c2ccc(F)cc2)CC1	2%	13µM*	-33	35µM*	-3%	u
COCCOC(=O)c1[nH]c2c(c1C)C(=O)CC(c1cc(OC)c(OC)c(OC)c1)C2 (centres undefined)	u	13µM*	-4	u	1%	10µM*
Cc1ccc(NC(=O)CCNS(=O)(=O)c2ccc3[nH]c(=O)oc3c2)cc1N(C)C	x	17%	21	19%	-12%	x
O=C(Cn1cc(/C=C\[N+](=O)[O-])c2ccccc21)Nc1ccccc1	u	u	u	13µM*	-1%	u
SMILES	Lassa entry inh	HCV inhibitor	HCMV inh	FMDV inh	SARS PLP yeast	Marburg entry inh
CCCC(=O)C1=C(c2cccc(OC)c2)N(C(=O)CCC)n2c(C)nnc2S1	-10%[46.1 µM]	x	-95*	-17%	x	x
Cc1cccc(N2C(=O)C(CC(=O)Nc3cccc(F)c3)N(Cc3cccs3)C2=O)c1 (centres undefined)	4%[46.1 µM]	x	-35	12%	x	x
COc1cccc(N2CCN(C(=O)c3ccc(CS(=O)c4ccccc4Cl)o3)CC2)c1 (centres undefined)	x	u	-96*	-9%	5%	x
COc1cc(OC)c(Nc2nc3ccc(C(=O)c4ccccc4)cc3n3c(C)nnc23)cc1Cl	9%[46.1 µM]	x	5	-3%	x	1%[46.1 µM]
O=c1nc(N/N=C/c2ccccn2)cn[nH]1	3.5µM*	u	80	13%	-25%	u
COc1ccc(C=CC(O)CCN2CCC3CCC(C3)C2)cc1 (centres undefined)	-11%[46.1 µM]	-10%	-66*	-8%	x	u
Cc1cccc(CNC(=O)c2cnc3sc(N4CCOCC4)nn3c2=O)c1	-1%[46.1 µM]	x	-7	-19%	x	x
O=C(O)C1=CC[C@@H](c2ccc(Cl)cc2)N(S(=O)(=O)c2ccc(Cl)cc2)[C@H]1c1cccc(Cl)c1	x	0%	-3	-18%	-21%	x
c1ccc(-c2ccc(-c3n(-c4ccccn4)c4ccccc4[n+]3-c3ccccn3)cc2)cc1	u	u	-2	14µM*	0%	u
COCC(=O)Nc1cc(C(=O)N2CCCC2c2nccs2)c2c(c1)nc(-c1ccncc1)n2C (centres undefined)	x	x	x	-5%	x	x
CCN1C(=O)[C@@H]2[C@H]3[C@H](O)[C@H](O)CC(=NNC(=O)OCc4ccccc4)[C@@H]3CC[C@H]2C1=O	u	x	x	x	x	-8%[14.2 µM]
COc1ccccc1OCCCCN1CCN(C(c2ccccc2)c2ccccc2)CC1	18µM*	11µM*	u	-30%	-4%	u
COc1ccc(/C=C(\C#N)C(=O)OCC(=O)NCc2ccccc2Cl)cc1	10%	0%	-28	10%	1%	10%[46.1 µM]
COc1ccc(/C=N/Nc2cc(C)nc(NS(=O)(=O)c3ccc(C)cc3)n2)cc1	-20%[46.1 µM]	2%	-62*	27%	7%	-16%[46.1 µM]
COc1cc(OC)cc(C(=O)N[C@H](C(=O)Nc2cc(C)cc(C)c2)C(C)C)c1	-23%	u	-76*	6%	-4%	-2%[46.1 µM]
COc1ccc(CNC(=O)c2[nH]c(C(F)(F)F)nc2-c2ccccc2)cc1OC	x	x	-2	-10%	x	x
O=C(Nc1ccc(OCC(F)(F)C(F)F)c(C(F)(F)F)c1)c1ccc(Cl)cc1	u	7.9µM*	-95*	u	x	16µM*
CCOc1ccc(-c2nc(CSCC(=O)NC3CC3)c(C)o2)cc1	x	-26%	u	19%	-5%	x
O=C(CSc1nc2ccc(Cl)cc2[nH]1)N1CCN(C(=O)c2ccco2)CC1	7%	-15%	-65*	-13%	12%	7%
O=c1c2ccccc2nc2n1C(CSCc1ccc(Cl)cc1Cl)CS2 (centres undefined)	-26%	-4%	-31	18µM*	3%	u
Cc1cc(N2CCN(C)CC2)nc2ccc(NC(=S)N3CCN(c4ccc(F)cc4)CC3)cc12	x	10µM*	-33	20%	2%	x

Assay outcomes: PubChem, National Center for Advancing Translational Sciences (NCATS)
